{"source": "PubChem BioAssay (Tox21)", "note": "Records with an inconclusive call do not appear. A number with no mark means an inactive call. Activity calls are given as the source filed them. Calls come from the whole dose curve. % is set by controls: 0 for no effect and ±100 for the full control effect."}
{"assay": "qHTS assay for small molecule agonists of the p53 signaling pathway (AID 651631); note: nearly all actives have a fitted effect of over 15% in size", "settings": "HCT-116 p53RE-bla reporter, beta-lactamase FRET ratio, 16 h; series mostly up to 73.3 µM; activation: at the top concentration", "how_it_was_run": "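HCT-116 cells carrying a stable p53 response element–beta-lactamase reporter were plated, rested 5 h at 37 °C, then exposed to compound in DMSO for 16 h at 37 °C; reporter activity was read as FRET substrate fluorescence after 2 h at room temperature.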"}
{"compound": "COc1nc(N)nc2c1ncn2[C@@H]1O[C@H](CO)[C@@H](O)[C@@H]1O", "activation": "0.614%"}
{"compound": "CC(C)(C)NCCNC(C)(C)C", "activation": "-2.27%"}
{"compound": "CCSC(=O)N(CC(C)C)CC(C)C", "activation": "1.53%"}
{"compound": "CC1(C)CO[C@@H](CC(=O)O)CN1", "activation": "-1.25%"}
{"compound": "COCCc1ccc(OCC(O)CNC(C)C)cc1", "note": "(stereo unspecified)", "outcome": "inactive"}
{"compound": "O=C1NC(=O)[C@@]2(CCOc3ccc(F)cc32)N1", "activation": "-1.7%"}
{"compound": "N[C@H]1CN(c2c(F)cc3c(=O)c(C(=O)O)cn(C4C[C@H]4F)c3c2Cl)CC12CC2", "note": "(stereo partly specified)", "activation": "-1.89%"}
{"compound": "CCCCCCCCCCCCN(CCCCCCCCCCCC)CCCCCCCCCCCC", "activation": "-2.17%"}
{"compound": "CC(C[N+](C)(C)C)OC(N)=O", "note": "(stereo unspecified)", "activation": "4.59%"}
{"compound": "O=C(O)CCCc1ccccc1", "activation": "3.29%"}
{"compound": "N#Cc1ccc(C2CCCc3cncn32)cc1", "note": "(stereo unspecified)", "activation": "1.96% [at 34.7 µM]"}
{"compound": "CCOC(C)(C)C", "activation": "-1.74% [at 95.1 µM]"}
{"compound": "c1ccc(CC2=NCCN2)cc1", "activation": "1.58% [at 34.7 µM]"}
{"compound": "O=C(O)c1ccccc1OP(=O)(O)O", "activation": "1.05%"}
{"compound": "C=CCS(=O)(=O)O", "activation": "2.76%"}
{"compound": "O=C(O)CCCl", "activation": "2.57% [at 95.1 µM]"}
{"compound": "COC(=O)[C@@H](N)Cc1ccc(O)c(O)c1", "activation": "-2.83%"}
{"compound": "NS(=O)(=O)c1cc(C(=O)O)cc(N2CCCC2)c1Oc1ccccc1", "activation": "-1.89% [at 34.7 µM]"}
{"compound": "CCOC(=O)c1cccc(N)c1", "activation": "-2.45%"}
{"compound": "CN(C(=O)c1c(O)c2ccccc2n(C)c1=O)c1ccccc1", "activation": "4.09%"}
{"compound": "CC(=O)c1ccccc1O", "activation": "-1.24%"}
{"compound": "CO[Si](CCCOCC1CO1)(OC)OC", "note": "(stereo unspecified)", "outcome": "inactive"}
{"compound": "CCCN(CCC)CCc1cccc2c1CC(=O)N2", "activation": "3.57%"}
{"compound": "NC(=O)COCCN1CCN(C(c2ccccc2)c2ccc(Cl)cc2)CC1", "note": "(stereo unspecified)", "activation": "-3.57%"}
{"compound": "NC(=O)Nc1ccccc1", "activation": "-1.68%"}
{"compound": "COc1c(N2C[C@@H]3CCCN[C@@H]3C2)c(F)cc2c(=O)c(C(=O)O)cn(C3CC3)c12", "activation": "1.35%"}
